Measured values: PubChem BioAssay (Tox21)
Results filed as inconclusive are left out. A call without a number means that no potency is given here. The source made the active and inactive calls. The call rests on the fitted dose curve.

Legend:
[1] = biological target: Acetylcholinesterase (Homo sapiens) (UniProt P22303); experiment: Acetylcholinesterase (AChE) small molecule antagonists: colormetric cell-based qHTS assay (AID 1347395); further: nearly all actives have a fitted effect of over 30% in size
Chain of Acetylcholinesterase (Homo sapiens) (P22303 whole entry, looked up): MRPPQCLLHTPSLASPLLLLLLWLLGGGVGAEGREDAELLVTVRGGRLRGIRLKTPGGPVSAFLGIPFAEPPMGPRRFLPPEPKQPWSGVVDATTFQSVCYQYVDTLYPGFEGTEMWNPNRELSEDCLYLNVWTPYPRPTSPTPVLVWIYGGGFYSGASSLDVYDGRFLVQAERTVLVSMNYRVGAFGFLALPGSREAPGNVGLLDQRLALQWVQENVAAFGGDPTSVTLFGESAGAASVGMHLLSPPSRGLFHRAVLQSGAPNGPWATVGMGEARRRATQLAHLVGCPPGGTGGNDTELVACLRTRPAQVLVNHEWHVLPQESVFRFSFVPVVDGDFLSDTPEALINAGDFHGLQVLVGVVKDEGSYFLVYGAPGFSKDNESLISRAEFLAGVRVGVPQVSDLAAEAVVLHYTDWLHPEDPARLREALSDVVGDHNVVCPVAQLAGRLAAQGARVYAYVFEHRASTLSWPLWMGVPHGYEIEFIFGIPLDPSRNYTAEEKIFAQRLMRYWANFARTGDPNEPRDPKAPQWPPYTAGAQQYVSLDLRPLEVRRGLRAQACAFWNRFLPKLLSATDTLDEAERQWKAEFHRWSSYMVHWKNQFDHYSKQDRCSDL
Outline: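 Colorimetric readout: DTNB quantifies thiocholine from acetylthiocholine hydrolysed by endogenous AChE of SH-SY5Y cells (2,000/well, plated overnight). Compound pretreatment 30 min, substrate incubation 90 min, both 37 C.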

[2] = biological target: Acetylcholinesterase (Homo sapiens) (UniProt P22303); experiment: Acetylcholinesterase (AChE) small molecule antagonists: enzyme-based qHTS assay (AID 1347397); settings: Potency: AChE enzyme activity inhibition; outcome: AChE enzyme activity inhibition; further: nearly all actives have a fitted effect of over 55% in size
Outline: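 Colorimetric DTNB readout of acetylthiocholine hydrolysis, 10 min at room temperature, after 30 min room-temperature exposure of 50 mU/mL recombinant human enzyme to compound; DMSO vehicle control.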

[3] = biological target: Acetylcholinesterase (Homo sapiens) (UniProt P22303); experiment: Acetylcholinesterase (AChE) small molecule antagonists: fluorescence cell-based qHTS assay (AID 1347398); settings: Potency: AChE activity; outcome: AChE activity; further: nearly all actives have a fitted effect of over 50% in size
Outline: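 Cellular AChE activity read as thiocholine from acetylthiocholine hydrolysis, detected by Thiolite Green fluorescence at 490/520 nm after 40 min at room temperature. Compounds were pre-incubated 30 min at 37 C on adherent SH-SY5Y cells.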

[4] = biological target: Acetylcholinesterase (Homo sapiens) (UniProt P22303); experiment: Acetylcholinesterase (AChE) small molecule antagonists: enzyme-based qHTS assay with human liver microsomes (AID 1347399); settings: Potency: qHTS inhibition; outcome: qHTS inhibition; further: nearly all actives have a fitted effect of over 60% in size
Outline: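 Recombinant human AChE (50 mU/mL in the enzyme mix) and human liver microsomes (0.25 mg/mL final) were preincubated with compound and NADPH (0.25 mg/mL final) for 30 min at 37 C. Acetylthiocholine/DTNB was then added; thiocholine was read colorimetrically after 10 min at room temperature.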
Potency means the concentration at half of the fitted maximal effect.

| SMILES | Potency [1] | Potency [2] | Potency [3] | Potency [4] |
| --- | --- | --- | --- | --- |
| CCOC(=O)c1ccccc1 | inactive | inactive | inactive | inactive |
| CCCCC/C=C/CC1CC(=O)OC1=O (configuration not stated) | inactive | inactive | inactive | inactive |
| O=c1c2ccccc2nnn1CCl | inactive | inactive | inactive | inactive |
| O=C(O)[C@@H]1CSCN1 | inactive | inactive | inactive | inactive |
| Clc1cc(Cl)c2c(c1)N=C1CCCCCN1C2 | 776 nM (active) | 871 nM (active) | 617 nM (active) | 3890 nM (active) |
| COC(=O)c1cc(Cl)cc(Cl)c1 | inactive | inactive | inactive | inactive |
| C=C(C)C(=O)OCC(O)COc1ccc(C(C)(C)c2ccc(OCC(O)COC(=O)C(=C)C)cc2)cc1 (configuration not stated) | inactive | inactive | inactive | inactive |
| O=P(O)(O)OCC(O)CO (configuration not stated) | inactive | inactive | inactive | inactive |
| CCCCCCCCCCCCCCCCOS(=O)(=O)O | inactive | inactive | inactive | inactive |
| NC(=O)C1CO1 (configuration not stated) | inactive | inactive | inactive | inactive |
| CCOC(=O)CC(C)O (configuration not stated) | inactive | inactive | inactive | inactive |
| O=C(O)CCN(C1(C(=O)NO)CCCC1)S(=O)(=O)c1ccc(Oc2ccc(F)cc2)cc1 | inactive | inactive | inactive | inactive |
| CC(C)(C)c1cc(C=O)cc(C(C)(C)C)c1O | inactive | inactive | inactive | inactive |
| CCCCCCCCC(CO)CCCCCC (configuration not stated) | inactive | inactive | inactive | inactive |
| CCCCCc1ccco1 | inactive | inactive | inactive | inactive |
| N#CC1(c2ccc(F)cc2)CCC(=O)CC1 | inactive | inactive | inactive | inactive |
| Cc1ccc(Cl)cc1Cl | inactive | inactive | inactive | inactive |
| C=COCC1CCC(COC=C)CC1 (configuration not stated) | inactive | inactive | inactive | inactive |
| Cc1cccc(N(C)C(=S)Oc2ccc3c(c2)CCC3)c1 | inactive | inactive | inactive | inactive |
| C1OCOCO1 | inactive | inactive | inactive | inactive |
| O=C(OCC(COC(=O)c1ccccc1)(COC(=O)c1ccccc1)COC(=O)c1ccccc1)c1ccccc1 | inactive | inactive | inactive | inactive |
| CCC(O)CO (configuration not stated) | inactive | inactive | inactive | inactive |

| SMILES | Potency [1] | Potency [2] | Potency [3] | Potency [4] |
| --- | --- | --- | --- | --- |
| CCCc1ccc(OC)cc1 | inactive | inactive | inactive | inactive |
| NNC(=O)CCCCC(=O)NN | inactive | inactive | inactive | inactive |
| CCOC(=O)CC(=O)C(=O)OCC | inactive | inactive | inactive | inactive |
| CCO[Si](CCC1CCC2OC2C1)(OCC)OCC (configuration not stated) | inactive | inactive | inactive | inactive |
| O=C1CCCCCCCCCCCCCCCO1 | inactive | inactive | inactive | inactive |
| O=c1cccccc1O | inactive | inactive | inactive | inactive |
| O=C(O)c1cccc(Cl)n1 | inactive | inactive | inactive | inactive |
| C=C(C)[C@@H]1CC[C@@H](C)C[C@@H]1O | inactive | inactive | inactive | inactive |
| CCOC(=O)/C=C/C(=O)OCC | inactive | inactive | inactive | inactive |
| CC(C)CCCC(C)CCO (configuration not stated) | inactive | inactive | inactive | inactive |
| O=C(O)/C=C/c1ccccc1 | inactive | inactive | inactive | inactive |
| CN(C)c1ccc(C=O)cc1 | inactive | inactive | inactive | inactive |
| CCCCCCC(C)Nc1ccc(Nc2ccccc2)cc1 (configuration not stated) | inactive | inactive | inactive | inactive |
| FC(F)(F)C(F)(F)C(F)(F)C(F)(F)C(F)(F)C(F)(F)C(F)(F)C(F)(F)Br | inactive | inactive | inactive | inactive |
| Cc1cscn1 | inactive | inactive | inactive | inactive |
| CCOC(=S)SSC(=S)OCC | inactive | inactive | inactive | inactive |
| CCOc1ccc2[nH]cc(C(=O)NCc3ccccc3)c(=O)c2n1 | inactive | inactive | inactive | inactive |
| CCC(C)(CCC(C)C)C(=O)O (configuration not stated) | inactive | inactive | inactive | inactive |
| Nc1nc(-c2ccccc2)cs1 | inactive | inactive | inactive | inactive |
| C[C@@H](O)[C@H]1C(=O)N2C(C(=O)O)=C([C@H]3CCCO3)S[C@H]12 | inactive | inactive | inactive | inactive |
| O=C(O)c1cc(N=Nc2ccc([N+](=O)[O-])cc2)ccc1O | inactive | inactive | inactive | inactive |
